# Assay results: PubChem BioAssay
# Values without a mark were called inactive. Active and inactive are the calls of the source.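 Rule for the calls: active = inhibition at or above 50% relative to wild type and mutant plate controls; inactive = inhibition below 50%.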
# Assay: loss of swimming-algae plug formation – whole organism, Chlamydomonas reinhardtii, WT vs cilia-less mutant, absorbance, 96-well, primary screen (AID 463189);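 note: 0% = wild type cc124 cells in DMSO and 100% = ciliumless bld1 mutant cells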
# Settings: Chlamydomonas reinhardtii gravitaxis, OD600 absorbance, 2 days; at 10 µM; active compounds read high
row,Compound,inhibition
1,CC12NC(Cc3ccccc31)c1ccccc12 (stereo not drawn),2.33%
2,CCCC[N+]1(C)C2CC(OC(=O)[C@H](CO)c3ccccc3)CC1C1OC12 (stereo partly drawn),-7.48%
3,CCCn1c(=O)c2[nH]c(C3CCCC3)nc2n(CCCOC(=O)c2ccc(S(=O)(=O)F)cc2)c1=O,0.089%
4,O=[N+]([O-])c1cc(O)c(O)c([N+](=O)[O-])c1,-10.8%
5,Cc1nccc2c1[nH]c1ccccc12,10.4%
6,CP(=O)(O)C1=CCNCC1,10%
7,CN[C@@H]1C[C@@H](c2ccc(Cl)c(Cl)c2)c2ccccc21,129% (active)
8,COC[C@H]1OC(=O)c2coc3c2[C@@]1(C)C1=C(C3=O)C2CCC(=O)[C@@]2(C)C[C@H]1OC(C)=O (stereo partly drawn),4.09%
9,Oc1ccc2c3c1O[C@H]1c4[nH]c5ccccc5c4C[C@@]4(O)C(C2)N(CC2CC2)CCC314 (stereo partly drawn),3.32%
10,NCCCP(=O)(O)O,13.9%
11,Oc1ccc2c3c1O[C@H]1[C@@H](O)CC[C@@]4(O)C(C2)N(CC2CCC2)CCC314 (stereo partly drawn),3.28%
12,NCCc1ccc(S(=O)(=O)F)cc1,0.651%
13,Cc1nc(-c2ccc(-c3ccc(C(=O)N4CCc5cc6c(cc54)C4(CCN(C)CC4)CO6)cc3)c(C)c2)no1,141% (active)
14,CN1C2CCC1CC(OC(c1ccccc1)c1ccccc1N)C2 (stereo not drawn),-4.19%
15,CN1C2CCC1CC(OC(=O)c1cc(Cl)cc(Cl)c1)C2 (stereo not drawn),116% (active)
16,COC(=O)[C@@H](N)CCCN=C(N)N[N+](=O)[O-],-4.62%
17,OC1CCCCC1N1CCC(c2ccccc2)CC1 (stereo not drawn),3.25%
18,NC(=O)CN1CCCC1=O,-12.5%
19,C[C@]12CCC3C(CC[C@H]4C[C@H](O)CC[C@]34C)C1CC[C@@H]2C(=O)CO (stereo partly drawn),4.52%

row,Compound,inhibition
1,C=C(C)[C@H]1CN[C@H](C(=O)O)[C@H]1CC(=O)O,-2.25%
2,CCN1C[C@]2(C)CC[C@H](O)[C@@]34C5C[C@@H]6[C@@H](OC)C[C@@](O)(C5[C@H]6O)[C@@H](CC23)C14 (stereo partly drawn),7.34%
3,COc1ccc(CNC(=O)/C=C/c2ccc3[nH]cc(CCN(C)C)c3c2)cc1,-7.85%
4,C[N+]1(C)C2CCC1CC(OC(=O)c1c[nH]c3ccccc13)C2 (stereo not drawn),8.92%
5,C[C@H](Cc1ccc2c(c1)OC(C(=O)O)(C(=O)O)O2)NC[C@H](O)c1cccc(Cl)c1,1.22%
6,CC(N)C(=O)OC(C)(C)Cc1ccc(Cl)cc1 (stereo not drawn),-6.83%
7,C[N+](C)(C)CC#CCN1CCCC1=O,-6.29%
8,CP(=O)(O)CCCN,3.64%
9,c1ccc(C2CC2)c(OCC2=NCCN2)c1,3.8%
10,CN1C[C@@H](CS(=O)(=O)N(C)C)C[C@@H]2c3cccc4c3c(cn4C)C[C@H]21,4.5%
11,COc1ccc(-n2nc(C(F)(F)F)cc2-c2ccc(Cl)cc2)cc1,-10.1%
12,CC(C)NP(=O)(NC(C)C)OP(=O)(NC(C)C)NC(C)C,5.29%
13,CC(C)Oc1cccnc1N(C)C1CCN(Cc2ccccc2)CC1,54.9% (active)
14,NNC(N)=O,1.88%
15,CCCN(CCC)CCc1c[nH]c2ccc(C(N)=O)cc12,-0.498%
16,CC(=O)NBr,10%
17,CN1C(=O)CCS(=O)(=O)C1c1ccc(Cl)cc1 (stereo not drawn),9.97%
18,CC(=O)[C@H]1CCC2C3CC[C@H]4C[C@H](O)CC[C@]4(C)C3CC[C@@]21C (stereo partly drawn),0.863%
19,CC[N+](CC)(CC)CC,6.89%
